# This is a sample that favours compounds with a hit; in the whole collection about 4.7% have one here.
# TRHR ag – agonists of human TRH receptor; TRHR cells, calcium flux fluo-8, FDSS agonist mode; activation, % at 2 µM; 0.18% of 360,000 active; note: 0% is about no effect
# Target sequence (P34981 whole entry, looked up): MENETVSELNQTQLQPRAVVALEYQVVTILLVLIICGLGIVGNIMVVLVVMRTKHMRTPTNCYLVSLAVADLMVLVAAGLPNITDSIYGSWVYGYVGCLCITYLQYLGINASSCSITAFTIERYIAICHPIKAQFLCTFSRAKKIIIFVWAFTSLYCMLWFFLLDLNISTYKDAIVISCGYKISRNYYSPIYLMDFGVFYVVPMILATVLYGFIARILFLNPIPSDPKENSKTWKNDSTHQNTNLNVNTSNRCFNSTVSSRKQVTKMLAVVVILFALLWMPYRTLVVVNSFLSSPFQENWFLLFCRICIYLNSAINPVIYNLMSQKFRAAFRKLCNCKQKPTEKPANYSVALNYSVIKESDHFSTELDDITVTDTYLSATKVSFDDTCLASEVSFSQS
#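 Read-out: compound-evoked intracellular calcium rise in TRHR cells, fluo-8 dye, kinetic FDSS fluorescence at 1 s/cycle following a 10-cycle baseline. Cells cultured overnight before dye loading (30 min–1.5 h, RT).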
# D1 ag – activates the human D1 dopamine receptor | AID 504660 | HEK293 T-REx D1 cells, calcium flux, agonist mode | P21728 | activation, % at 2 µM | 1% of 360,000 active; note: 0% is about no effect
#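 Inducible HEK293 T-REx D1 cells, force-coupled to calcium signalling, were plated at 4000 cells/well with tetracycline and held overnight at 30 C. After no-wash calcium dye loading, compound-evoked calcium rise over 180 s flagged agonists.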
# D1 antagonist – antagonists of human D1 dopamine receptor | P21728 | HEK293 TREx D1 cells, calcium flux, dopamine EC80; stronger effect = lower value | activity change, negative = inhibition, % at 10 µM | 3.2% of 360,000 active | AID 504652; in the data active = activity change below about -30%; note: % is set by controls: 0 for no effect and ±100 for the full control effect
#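 Inducible Hek293 Trex D1 cells (tetracycline, overnight, 30 C). Calcium dye 30–90 min RT. Antagonist mode: EC80 dopamine added after 180 s compound read.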
# D1 PAM – potentiators of human D1 dopamine receptor. HEK293 TREx D1 cells, calcium flux, dopamine EC20 potentiation. potentiation, % at 10 µM. 0.036% of 360,000 active. AID 504651; in the data active = potentiation above about 30%; note: 0% is about no effect
# TRHR enhancer – allosteric enhancers of human TRH receptor. TRHR cells, fluo-8 calcium fluorescence, EC20 TRH enhancement. enhancement, % at 2 µM. 0.66% of 360,000 active. AID 493056; in the data active = enhancement above about 30%; note: 0% is about no effect
#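 TRHR-expressing cells loaded with fluo-8 calcium dye were read kinetically (ex 480/em 530) during compound addition, then stimulated with an EC20 of TRH (10 nM final). Enhancement of the Gq-mediated intracellular calcium response was scored.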
# Starred values were filed as active, the others as inactive; · = no result shown; ! = not confirmed by another sample. Cut-off read from the data, not from the text of the source, unless noted: active = activation above about 30%; inactive = the rest.
SMILES,TRHR ag,D1 ag,D1 antagonist,D1 PAM,TRHR enhancer
COCCNC(=O)CSc1nc2ccccc2c(=O)n1CC1CCCO1 (centres undefined),0,3,-76*,-3,6
Cc1ccc(NC2=C(Cl)C(=O)OC2OC(=O)c2ccco2)cc1C (centres undefined),0,8,-30*,-8,-4
c1ccc2c(Nc3nc(N4CCOCC4)c4ccccc4n3)cccc2c1,0,1,-48*,-22,-5
C=CCOC(=O)C(C#N)c1nc2ccccc2nc1N1CCN(Cc2ccc3c(c2)OCO3)CC1 (centres undefined),2,12,-32*,-14,0
O=C(Cn1nc(C(F)(F)F)c2c1CCCC2)Nc1ccc(Br)cc1,1,13,-21,1,12
CSC1=NSC2=NC(=O)/C(=C\c3ccc(OC(=O)c4ccco4)cc3)C(=N)N12,0,4,-10,-6,1
Cc1nnc(SCCOC(N)=O)n1C,0,6,-6,1,2
Cc1cccc2sc(N3CCN(C(=O)CS(=O)(=O)c4ccc(F)cc4)CC3)nc12,0,6,·,3,-6
Cc1nnc2sc(SCC(=O)Nc3cccc(Cl)c3)nn2c1=O,0,5,-2,-1,2
CN(C)c1ccc(NC(=O)CCSc2nc(-c3ccco3)cc(C(F)(F)F)n2)cc1,0,1,-33*,-6,10
COc1ccc(NC(=O)C2CCN(C3=NS(=O)(=O)C(c4ccc(C)c(C)c4)=C3C)CC2)c(OC)c1,0,5,-12,-8,-4
O=C(C1CCN(S(=O)(=O)c2cccs2)CC1)N(c1ccccn1)C1CCCCC1,-1,0,1,-2,0
O=C(CSc1nnc2ccc(-c3cccnc3)nn12)Nc1ccc(F)cc1F,1,1,1,-2,1
COc1ccc(NC(=O)CC2C(=O)N(c3ccc(C)cc3)C(=O)N2CCc2ccccc2)cc1 (centres undefined),-1,1,-37*,-5,4
O=C(C1=C(O)C(=O)N(CCN2CCOCC2)C1c1cccc(Br)c1)c1cccs1 (centres undefined),-3,4,-6,2,1
CC(CNC(=O)c1ccc(Cn2c(=O)c3cccn3c3cccnc32)cc1)c1ccccc1 (centres undefined),1,2,-10,-3,1
Cc1ccc(S(=O)(=O)NCC(=O)NCCc2c[nH]c3ccccc23)cc1C,-1,0,-1,-3,34*
CCOC(=O)CCCn1c(C)nc(=O)c(-c2ccccc2)c1C,1,0,-34*,-3,-1
O=C(Nc1ccncc1)Nc1ccc(F)c(Cl)c1,2,23,-13,-6,36*
CCn1nc(C)cc1C(=O)N1CCCC(N2CCN(c3cccc(Cl)c3)CC2)C1 (centres undefined),-1,3,-54*,-11,-1
COc1ccc(OC)c(NC(=O)N2CCC(N3CCN(Cc4ccc(F)cc4)C(=O)C3=O)CC2)c1,1,-2,-2,-1,-3
COc1ccccc1C(=O)Nc1c(C(=O)c2ccccc2)oc2ccccc12,-1,4,22,6,1
Cc1csc2ncc(C(=O)NCc3ccc4c(c3)OCO4)c(=O)n12,0,4,3,-6,-24
CC(C)CNS(=O)(=O)c1ccc(CCC(=O)N2CCN(Cc3ccc4c(c3)OCO4)CC2)cc1,2,16,-33*,-2,-3
Cc1ccccc1OCC(=O)NNC(=S)NC(=O)c1ccccc1[N+](=O)[O-],-1,2,-57*,-6,0
SMILES,TRHR ag,D1 ag,D1 antagonist,D1 PAM,TRHR enhancer
CSc1cccc(NC(=O)CCCOc2ccc(Cl)cc2C)c1,1,6,0,-3,5
CCn1c(NC2CCCCC2)nc2ccccc21,0,0,-34*,-7,2
CCCCNC(=O)C1CCN(S(=O)(=O)c2ccc3c(ccn3CC)c2)CC1,0,-1,2,-2,5
COc1ccc(S(=O)Cc2ccc(C(=O)NCc3cccc(OC)c3)o2)cc1 (centres undefined),0,2,-35*,-2,-3
Cc1ccc(N2CCN(C(=O)c3cnn(-c4ccc(F)cc4F)c3C3CCN(C(=O)OC(C)(C)C)CC3)CC2)c(C)c1,2,4,3,-6,13
CCC(=O)c1c[nH]c(C(=O)N2CCOCC2)c1,0,0,-37*,-7,-6
CCc1nc2oc3ccccc3c(=O)c2cc1C(=O)OC,-1,-1,3,-8,-4
COc1ccc(-n2cccc2/C=C2\C(=N)N3N=C(c4ccco4)SC3=NC2=O)cc1,0,2,8,-3,5
Cc1nn(CC(=O)OCC(=O)c2ccc(OC(F)F)cc2)c(C)c1[N+](=O)[O-],-1,-2,-31*,4,-1
COCc1[nH][nH]c(=O)c1C=Nc1ccc(OC(F)(F)F)cc1,0,2,-33*,-4,-1
Cc1sc2ncnc(N/N=C/c3ccc(O)cc3)c2c1C,1,1,-86*,-6,1
CC(=O)Nc1ccc(NC(=O)COc2ccc(Br)cc2C)cc1,0,6,-18,6,2
CC(C)OCCCNC(=O)c1ccc2c(c1)N(Cc1c(F)cccc1Cl)C(=O)c1ccccc1S2,0,7,-7,1,-13
O=C(Nc1cc(Sc2ccccn2)cc([N+](=O)[O-])c1)c1cccc(Cl)c1,0,22,-35*,-8,17
CC(CC(=O)NCc1ccc(Cl)cc1)CC1=NS(=O)(=O)c2ccccc2N1 (centres undefined),0,1,-1,0,3
COc1ccc(CCC(=O)Nc2ccc(C(=O)c3ccncc3)cc2)cc1,-1,15,-21,-2,1
O=C(Oc1ccc(C(=S)N2CCOCC2)cc1)c1ccc([N+](=O)[O-])cc1[N+](=O)[O-],1,-1,-2,-5,0
Cc1cc(NC(=O)c2c(Cl)cccc2Cl)no1,-1,3,14,-5,30*
CN(C)c1cc(Nc2ccc(O)cc2)c([N+](=O)[O-])c2nonc12,-1,5,8,-2,16
CSc1nc2c(c(=O)[nH]c(=O)n2C)n1Cc1ccccc1,0,5,2,1,31*
Cc1cccc(N2CCN(S(=O)(=O)c3ccc4c(c3)NC(=O)C(C)S4)CC2)c1C (centres undefined),0,5,16,1,0
O=C1c2ccc(Oc3ccc([N+](=O)[O-])cc3)cc2C(=O)N1CCCO,0,7,-37*,3,4
Nc1ccc(SCC(=O)Nc2cccc([N+](=O)[O-])c2)cc1,0,5,-49*,-8,-1
CCn1nnnc1SCC(=O)NCc1ccco1,0,0,-13,-5,-2
O=c1[nH][nH]c(-c2ccccc2)c1C=Nc1cccc(Cl)c1,0,0,-34*,-10,2

# Screening data (PubChem BioAssay)
